The structures appear in SMILES notation. The list shows a part of the results. Results filed as inconclusive are left out. Values without a mark were called inactive. Activity calls are given as the source filed them. Calls come from the whole dose curve; as a rule, active = well fitted inhibition curve with a large enough effect in the main read-out, with a control signal flat; inconclusive = small, poorly fitted or top-dose-only effect, or a change in a side signal; inactive = no such curve, though single readings can be large or run the other way.

Caspase-7 (Homo sapiens), sequence (P55210 24-198 limits assumed): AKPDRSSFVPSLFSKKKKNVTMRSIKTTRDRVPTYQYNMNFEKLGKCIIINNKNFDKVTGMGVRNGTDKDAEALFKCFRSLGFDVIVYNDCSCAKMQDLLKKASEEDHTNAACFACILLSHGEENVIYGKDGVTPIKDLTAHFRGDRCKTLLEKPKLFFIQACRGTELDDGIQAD
Caspase-7 (Homo sapiens), sequence (P55210 207-303 limits assumed): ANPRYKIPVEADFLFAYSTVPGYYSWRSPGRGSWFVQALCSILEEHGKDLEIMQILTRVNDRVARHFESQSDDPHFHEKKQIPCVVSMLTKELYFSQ

This assay has as its target Caspase-7 (Homo sapiens) (UniProt P55210). The assay is described as follows: Concentration-Response Counterscreen for Redox Active Inhibitors of Caspase-7: Cysteine. Conditions: caspase-7 enzyme with cysteine, fluorogenic substrate; series mostly up to 57.5 µM; activity change, negative = inhibition: at the top concentration. The text has this: NIH Molecular Libraries Screening Centers Network [MLSCN]
NIH Chemical Genomics Center [NCGC]
PI Name: Dr. James Wells,
Dr. Enrique Perez-Paya, Dr.Janice Williams, Dr. Dennis Wolan, a person
The caspases (Cysteine Aspartyl Protease) comprise a related family of 14 dimeric proteases that are critical mediators of apoptosis (programmed cell death) and inflammation. The caspases represent an important class of drug targets for stroke, ischemia, cancer and inflammatory diseases. […] One goal of this project was to identify compounds that act as allosteric inhibitors via stabilizing the procaspase form of the enzyme. […]
The biochemical assay was configured using purified caspase 7 at a high enzyme concentration to promote formation of the homodimers and thus facilitate the identification of allosteric inhibitors. […] After initiation of the assay with substrate the plates were rapidly read using an automated robotic system (Kalypsys, Inc.) to maintain consistent timing. […] Product formation was also measured after 1 hour. […]
Caspase 7 was prepared in buffer (50 mM HEPES pH 7.5, 50 mM KCl, 200 mM NaCl, 10 mM Cys (Aldrich cat# 861677), 0.1% CHAPS) at a concentration of 66.6 nM and 3 uL was dispensed to all wells using black solid Kalypsys 1536-well plates. […] The plates were then exposed using 405 nm excitation/520 nm emission filters for 4 sec and read at 20 sec intervals for 3 min. […]
For the molecule `CCN1C(=O)/C(=C2/Sc3ccccc3N2CCCS(=O)(=O)O)SC1=S`, the “activity change, negative = inhibition” value was -9.17%.
For the molecule `N#CC1=C(N)Oc2cc(O)ccc2C1C1CCCCC1` (configuration not stated), the Potency was 25.1 µM (active).

Values taken from PubChem BioAssay AID908 (National Center for Advancing Translational Sciences (NCATS), 2007).
